# An excerpt weighted towards active compounds, which were near 7.6% of everything screened.
# p53 reactivation: qHTS assay for re-activators of p53 using a Luc reporter; H1299 p53-A138V BP100-luciferase reporter, luminescence, 24 h; Potency, µM (series often up to 92.2 µM), for inactives: top-dose activity change, positive = activation, hits mostly activators; hit rate 0.063% among 320,000; AID 504706, 2011; further: potency means the concentration at half of the fitted maximal effect; % of control where 0% means no effect; nearly all actives have a fitted effect of over 45% in size
#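 H1299 (p53-null), stable ts p53-A138V + BP100-Luc; 1000 cells/well, Opti-MEM/10% FBS; cpd 4 pt, 1:5; 24 h, 37 deg C, 5% CO2; detection reagent 10 min RT; luminescence.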
# VP16 counter: VP16 counterscreen qHTS for inhibitors of ROR gamma transcriptional activity | Drosophila S2 Gal4-VP16 UAS-luciferase, luminescence, 20 h | Potency, µM (series often up to 53.6 µM), for the others: top-dose activity, negative = inhibition, actives largely listed as inhibitors | hit rate 3.5% among 310,000 | AID 2546, 2010;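 further: Gal4-VP16 expression switched on by copper sulfate through the metallothionein promoter; potency means the concentration at half of the fitted maximal effect; on the % scale 0 is the no-effect control and ±100 the full control effect; nearly all actives have a fitted effect of over 50% in size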
# Giardia kill: Small Molecules that selectively kill Giardia lamblia: qHTS. Giardia lamblia trophozoite viability. activity change, % at 7.66 µM, hits read low. hit rate 0.15% among 340,000. AID 540267, 2011; in the data active means activity change below about -80%; inconclusive means between about -30% and that limit;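 further: parasites exposed to compound for two days anaerobically before the ATP read; on the % scale 0 is the no-effect control and ±100 the full control effect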
#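 Luminescence from cellular ATP indicates surviving trophozoites (100 cells/well) following 48 hrs anaerobic compound treatment at 37 deg C; signal develops 15-30 min at room temperature.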
# RORgamma inh: qHTS for inhibitors of ROR gamma transcriptional activity; Drosophila S2 Gal4-RORgamma UAS-luciferase reporter, 20 h; Potency, µM (series often up to 53.6 µM), without a hit: at the highest dose activity change, negative = inhibition, most hits filed as inhibitors; hit rate 5.4% among 310,000; AID 2551, 2010; further: potency means the concentration at half of the fitted maximal effect; on the % scale 0 is the no-effect control and ±100 the full control effect; nearly all actives have a fitted effect of over 60% in size
# Target sequence (P51450 whole entry, looked up, the tested form may be a part): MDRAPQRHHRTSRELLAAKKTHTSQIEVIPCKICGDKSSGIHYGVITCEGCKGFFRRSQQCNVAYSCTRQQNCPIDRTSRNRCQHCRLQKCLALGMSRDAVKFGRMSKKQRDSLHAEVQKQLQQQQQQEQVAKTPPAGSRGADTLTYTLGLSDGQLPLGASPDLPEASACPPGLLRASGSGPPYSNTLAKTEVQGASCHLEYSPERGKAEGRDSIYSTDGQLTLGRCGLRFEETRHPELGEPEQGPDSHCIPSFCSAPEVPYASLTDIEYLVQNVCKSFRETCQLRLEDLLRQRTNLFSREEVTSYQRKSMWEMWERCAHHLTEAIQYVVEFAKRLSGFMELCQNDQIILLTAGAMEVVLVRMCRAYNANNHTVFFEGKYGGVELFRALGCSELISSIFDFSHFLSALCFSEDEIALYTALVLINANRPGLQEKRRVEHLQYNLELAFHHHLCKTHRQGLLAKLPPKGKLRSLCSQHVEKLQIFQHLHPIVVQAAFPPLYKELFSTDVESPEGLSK
#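 In this cell-based reporter format, copper sulfate (700 uM final) drives Gal4–ROR gamma fusion expression from a metallothionein promoter in Drosophila Schneider cells; compounds preincubated 1 hr, reporter read after 20 hr at ambient temperature.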
# BRCA1 expr up: qHTS Assay to Identify Small Molecule Activators of BRCA1 Expression; hit rate 1.1% among 380,000; MCF7-BRCA1-FFLuc reporter, luminescence, 48 h; response scale: scaled: vehicle 0%, 10 µM genistein 100%; Potency, µM (top dose mostly 46.1 µM), for inactives: at the top dose activation, most hits filed as activators; further: potency means the concentration at half of the fitted maximal effect; nearly all actives have a fitted effect of over 80% in size
#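 Using MCF7 cells harboring a BRCA1 firefly luciferase reporter, plated 2 h before compound pinning, the screen measured luminescence after 48 h incubation. Responses were normalized to DMSO and 10 microM genistein, then fitted for concentration-effect.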
# ELG1 repair inh: qHTS screen for small molecules that inhibit ELG1-dependent DNA repair in human embryonic kidney (HEK293T) cells expressing luciferase-tagged ELG1; AID 504467, 2011; Potency, µM (highest dose often 46.1 µM), without a hit: at the highest dose activity change, negative = inhibition, hits mostly inhibitors; hit rate 2.3% among 330,000; HEK293T ELG1-luciferase reporter, luminescence, 16 h; DNA damage induced by 5-fluorouridine; further: potency means the concentration at half of the fitted maximal effect; on the % scale 0 is the no-effect control and ±100 the full control effect; nearly all actives have a fitted effect of over 55% in size
#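 Quantitative HTS, concentration-response format. 2,000 cells/well co-treated with 5-fluorouridine and compound, 16 hr in 5% CO2 at 37 °C; ONE-Glo luminescence read after 30 min.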
# * = called active by the depositor; u = inconclusive; x = no result given; ! = a repeat was not active; [ ] = dose if it differs, or a comment. Unless noted, the call rests on the fitted dose curve; in most records, active means well fitted curve in the direction sought with a large enough effect; inconclusive means small, poorly fitted or top-dose-only effect, or another doubt; inactive means no such curve, though single readings can be large; an effect the other way counts as inactive or inconclusive.
SMILES,p53 reactivation,VP16 counter,Giardia kill,RORgamma inh,BRCA1 expr up,ELG1 repair inh
CCOC(=O)c1c(NC(=O)C(c2ccccc2)c2ccccc2)sc2c1C1CCN2CC1,-0.3%,u,1.7,-12.0%,-64.1%,u
C[C@@H]1Cc2c(Cl)cc(C(=O)N[C@@H](Cc3ccccc3)C(=O)O)c(O)c2C(=O)O1,x,22.4µM*,x,u,x,x
Cc1nc(-c2nc(-c3c(C(=O)NNC(=O)c4ccc(Cl)cc4)noc3C)cs2)cs1,3.9%,u,-1.6,10µM*,-11.3%,u
CCOC(=O)c1c(C)n(Cc2ccccc2)c2ccc(OCC(O)Cn3nc(C)cc3C)cc12 (stereo unspecified),-9.7%,-22.6%,4.3,-23.1%,-36.5%,20.6µM*
S=c1nc(-c2ccccc2)n(-c2ccccc2)[nH]1,12.3%,u,1.2,10µM*,-5.2%,u
O=C(N/N=C/c1cccnc1)c1ccc(NC(=O)C(c2ccccc2)c2ccccc2)cc1,-12.3%,6.31µM*,3.4,-44.2%,14.9%,u
CCOC(=O)C1=C(NC(=S)NC(=O)c2ccccc2)c2ccccc2CC12CCCC2,0.6%,4.47µM*,-16.1,3.16µM*,-72.9%,u
COC(=O)[C@@]1(Sc2ccc(C)cc2)CC(=O)N(P(=O)(OC)OC)[C@@H]1c1ccccc1,x,x,x,x,15.6%,x
O=C(O)c1cc(O)c(O)c(O)c1,x,u,x,10µM*!,x,x
Cc1cccc(OCCn2c(=O)oc3ccc(C)cc32)c1,4.8%,11.1%,16.9,u,8.91µM*,u
CCN1C[C@@]2(COC)C3[C@@H](OC)C4[C@@H]1[C@@]3(C1C[C@@]3(O)[C@H](OC(=O)c5ccccc5)C1[C@]4(OC(C)=O)[C@@H](O)[C@@H]3OC)[C@@H](OC)C[C@H]2O (stereo partly specified),x,-1.2%,x,0.1%,x,x
CC[C@@]1(C(=O)OC)N[C@H](CN(C)C(=O)c2ccc(C(C)(C)C)cc2)[C@@H]2C(=O)N(Cc3ccccc3)C(=O)[C@@H]21,-2.0%,x,1.0,x,9.7%,11.6µM*
COC(=O)c1c(C)n(Cc2ccccc2)c2ccc(O)cc12,-2.6%,-8.7%,8.6,20.0%,0.0%,-14.2%
CCN(C[C@H]1N[C@@](CC)(C(=O)OC)[C@H]2C(=O)N(Cc3ccccc3)C(=O)[C@@H]12)S(=O)(=O)c1ccc(OC)cc1,-8.5%,x,1.0,x,-13.1%,u
Cc1cccc2c1=NC(=O)/C(=C/c1c(O)[nH]c(=O)[nH]c1=O)C=2,4.2%,-9.1%,-1.3,13.7%,6.3%,1.2%
O=C1C(=Cc2ccccc2)N2CCC1CC2,x,x,2.6,x,8.2%,x
CCN(CC)c1ccccc1,-1.9%,8.5%,-12.8,14.7%,-4.6%,18.1%
O=[N+]([O-])c1ccc(F)c([N+](=O)[O-])c1,x,0.7%,x,u,x,x
COc1ccc(C(=O)NC(=S)NNC(=O)c2cccnc2)cc1,7.5%,-12.6%,-24.7,15.8µM*,-20.1%,-26.0%
CCOC(=O)C(NC(=O)C(Cc1ccc(N(CCCl)CCCl)cc1)NC(C)=O)C(C)C (stereo unspecified),6.7%,0.3%,8.2,25.9%,-8.1%,16.1%
Cc1cc(NC(=O)CCl)nn1C,-11.1%,u,-11.5,-11.2%,-68.2%,-15.7%
CC(C)CCn1c(N)c(C(=O)OCC2CCCO2)c2nc3ccccc3nc21 (stereo unspecified),-14.2%,18.6%,-26.0,0.4%,-38.7%,u
CC12CC[C@H]3[C@@H](CCC4(O)C[C@H](O)CCC34/C=N/NC(=O)c3ccc(O)cc3)C1(O)CCC2C1=CC(=O)OC1 (stereo partly specified),-1.5%,10µM*,-1.5,8.91µM*,1.4%,4.1%
CN1C(=O)N(C)C(=O)C2(Cc3ccccc3N3CCCC32)C1=O (stereo unspecified),-0.2%,-4.5%,-11.3,2.4%,-28.7%,u
S=C(S)N1CCCC1,-4.3%,0.316µM*,22.3,u,-0.8%,16.7%
SMILES,p53 reactivation,VP16 counter,Giardia kill,RORgamma inh,BRCA1 expr up,ELG1 repair inh
CC(C)OC(=O)c1c(N)n(CC2CCCO2)c2nc3ccccc3nc12 (stereo unspecified),5.5%,-8.0%,0.6,-22.7%,-16.9%,u
CCCCn1c(N)c(C(=O)OCC2CCCO2)c2nc3ccccc3nc21 (stereo unspecified),0.3%,-22.7%,4.0,-10.0%,-37.0%,9.2µM*
Cc1ccc(/C=C2\C(=O)NC(=S)N(c3ccc(F)cc3)C2=O)s1,2.1%,-6.6%,3.5,12.9%,-44.5%,u
Cc1ccc(S(=O)(=O)NP(=O)(Oc2ccccc2)Oc2ccccc2)cc1,-0.4%,5.8%,-4.1,1.4%,-13.3%,0.0%
O=C(NC(=S)N1C[C@H]2C[C@H](C1)c1cccc(=O)n1C2)c1ccc(Cl)cc1Cl,10.2%,-28.1%,0.3,10µM*,6.9%,23.1%
CCOC(=O)c1ccc(N=C(C)c2c(O)[nH]c(=O)[nH]c2=O)cc1,1.3%,0.9%,-11.5,18.1%,0.0%,u
c1ccc(-c2ccc(C(c3ccccc3)n3ccnc3)cc2)cc1 (stereo unspecified),-5.8%,u,-0.8,10µM*!,-13.4%,u
CCOC(=O)c1c(-n2c(C)cc(C=C3C(=O)NC(=S)NC3=O)c2C)sc2c1CCCC2,-15.3%,u,1.4,12.6µM*,-70.7%,u
C[C@]12CCC(=O)C=C1C=CC1C2CC[C@@]2(C)C1CC[C@@H]2O (stereo partly specified),x,x,-4.7,x,-27.0%,x
O=C(Nc1ncc(Cc2ccccc2)s1)C1=NCCN1,-0.5%,u,-24.7,2µM*,65.8%,8.5%
CC/C(=N\NC(=O)c1ccccc1Cl)c1c(O)n(C2CCCCC2)c(=O)[nH]c1=O,-2.9%,12.6µM*,-19.0,7.94µM*,5.0%,5.5%
CC12CCC(=O)C=C1C=CC1C2CCC2(C)C(O)CCC12 (stereo unspecified),x,x,-3.6,x,-24.5%,x
N#Cc1cc2c(nc1SCC(=O)Nc1cc(Cl)ccc1Cl)C1CCN2CC1,44.7µM*,-3.2%,8.9,u,24.7%,9.2%
CCn1c(O)c(N=Nc2cccc(S(=O)(=O)N3CCOCC3)c2)c(=O)n(CC)c1=S,6.2%,-0.3%,1.8,19.6%,16.0%,18.3µM*
